# In ChEMBL document CHEMBL3988442, “University of Dundee, Small-Polar-MMV Screening Library” (2021):
# Screen size: about 48,000 compounds; about 13,000 (27%) showed an effect of 50% or more. The list shows a part of the results.
# Tested on: Wolbachia pipientis
# Assay: Anti-Wolbachia Cell-Based Screen
# Assay type: functional
# Set-up: scale not given: in the data most compounds retested in dose-response had high values
# Conditions: 5 µM
row,Compound,Percent Effect
1,CC(=O)NCc1ccc(-n2ccnc2C)nc1,28.24%
2,Cc1cccc(-c2c[nH]c(C3CCCN3C(=O)c3cc(C)n[nH]3)n2)c1 (stereo not drawn),16.57%
3,CCN(CCN1CCOCC1)C(=O)c1cccnc1,-15.37%
4,CCN(C)C1COC2(CCN(C(=O)c3ccc(Cl)cc3)CC2)C1.O=C(O)C(F)(F)F (stereo not drawn),-12.32%
5,Cc1cc(-c2cccc(C(=O)O)c2)nc(C2CCN(C(C)C)CC2)n1,102.4%
6,Cn1cc(CN2CCCN(C(=O)c3cc[nH]n3)CC2)cn1,-7.081%
7,COCc1nc(C(=O)N2CCCCC2Cn2cccn2)cs1 (stereo not drawn),0.9161%
8,CNc1cc(C)nc(C2CCN(CCO)CC2)n1,109.8%
9,CCc1noc(C(C)N2CCN(Cc3nnc(C4CC4)o3)CC2)n1 (stereo not drawn),4.733%
10,O=c1ccc(-n2ccnc2)nn1CCNS(=O)(=O)c1ccccc1Cl,-3.668%
11,CC(C)(C)c1ncc(CNCC2CN(C3CC3)CCO2)s1 (stereo not drawn),77.82%
12,CNC(=O)CN1CCC(CN(C)Cc2ccccc2N(C)C)CC1,105.8%
13,Cn1cc(N2CCC(NC(=O)c3c(F)cccc3F)C2=O)cn1 (stereo not drawn),-6.231%
14,COCCc1noc(CN2CCCC2c2c(C)nn(C)c2C)n1 (stereo not drawn),1.097%
15,O=C(CN(Cc1cccnc1)CC1CCCO1)Nc1ccc(F)cc1 (stereo not drawn),-1.761%
16,CCc1ccc(CCC(=O)N2CCOCC2c2ncon2)cc1 (stereo not drawn),5.794%
17,CCC(C)(NCC(=O)NC(C)C)c1nc(C)cs1 (stereo not drawn),4.424%
18,CC(CNS(C)(=O)=O)Oc1cccc(Cl)c1 (stereo not drawn),-10.77%
19,CCOC(=O)NC(CNC(=O)c1ccccn1)CC(C)C (stereo not drawn),-0.8901%
20,Cc1nnc(N2CCN(C(=O)NC3CC3)CC2)c(C(N)=O)c1C,-22.89%
21,Cc1cnn(CCC(=O)N2CCCC(c3noc(C)n3)C2)c1 (stereo not drawn),105%
22,C=Cc1ccc(CSc2nc3c(c(=O)[nH]2)CN(CCC)CC3)cc1,-6.559%
23,O=C(Cc1cccc(F)c1)N1CCc2ncnc(NC3CCC3)c2CC1,110%
24,CC(CC#N)N(C)Cc1ccc(F)cc1F (stereo not drawn),-4.017%
25,O=C1CC2(CCN(Cc3ccc4cccc(O)c4n3)CC2)CN1,-6.934%
26,CSc1ncccc1C(=O)N(C)C(C)Cc1ccccn1 (stereo not drawn),1.339%
27,O=C(O)C(F)(F)F.O=C(c1cocn1)N1CC[C@H]2OCC[C@@]2(COc2ncccc2F)C1,4.073%

row,Compound,Percent Effect
1,COc1cccc2c1CCN(C(=O)NCc1nnc3ccccn13)C2,-4.622%
2,Cc1nnc(-c2cccc(C#N)c2)n1C1CCN(C2CC2)C1=O (stereo not drawn),99.28%
3,c1cnc(N2CCCC(c3n[nH]c4ncccc34)C2)nc1 (stereo not drawn),152.2%
4,COc1ccccc1OC1CN(C(=O)Cc2c(C)nc(N)nc2C)C1,-25.47%
5,O=C(Nc1ccnc(OC2CCOC2)c1)c1cc(F)ccc1F (stereo not drawn),-0.1893%
6,O=C(O)C(F)(F)F.O=C1N(CC2CCCC2)CCC12CCN(c1ncc(F)cn1)CC2,111.9%
7,O=C(NCC1CC[C@@]2(CNCCOC2)O1)c1cnccn1 (stereo partly drawn),-4.727%
8,O=C(NCCOc1ccc2c(c1)OCO2)C1CC(=O)N(C2CC2)C1 (stereo not drawn),106.6%
9,O=C(NCc1ccco1)[C@H]1C[C@@H]2CCN(c3ncccn3)C[C@H]2O1.O=C(O)C(F)(F)F,105.1%
10,COCCN1C[C@H]2CC[C@@H]1CN(Cc1cc(=O)c3cc(C)ccc3[nH]1)C2,-2.085%
11,CC(NC(=O)N(C)CCCOc1ccc(F)cc1)c1nncn1C (stereo not drawn),8.721%
12,CN(C(=O)CN1CCCC1Cc1ccccc1)c1ccccc1 (stereo not drawn),21.48%
13,O=C(CCc1nccs1)N1CCCC(N2CCNC2=O)C1 (stereo not drawn),-19.11%
14,FC(F)(F)c1nc(NC2CCCC2)c2ccccc2n1,1.763%
15,N#Cc1ccc(-c2nnc(CSCCN3CCOCC3)o2)cc1,-12.22%
16,Cn1c(NCC(=O)N2CCCCC2)c(C#N)c(=O)n(C)c1=O,-4.549%
17,Cn1cnc2c1CCN(Cc1nc(-c3ccco3)no1)C2,-0.7314%
18,Cc1nc(NC(=O)N(C)Cc2ccsc2)nn1C,1.412%
19,CSc1cc2c(cc1NC(=O)NCc1ccco1)OCCO2,-2.93%
20,O=C(C1=CCCC1)N1C[C@H](OCc2cccnc2)[C@H]2OCCC[C@H]21,-3.807%
21,COCCNC(=O)c1cc(S(=O)(=O)N2CCCC2)cs1,6.896%
22,CC(Cc1ccc2c(c1)OCO2)c1cn(CCN2CCCC2)nn1 (stereo not drawn),21.75%
23,O=C(CC1CC2(CCNCC2)c2ccccc21)NCC1CC1 (stereo not drawn),105%
24,Cn1ccnc1CN(Cc1ccccn1)Cc1ccccc1Cl.O=C(O)CC(O)(CC(=O)O)C(=O)O,93.9%
25,COCCN1CCN(Cc2cccc(OCC(N)=O)c2)CC1C (stereo not drawn),-2.971%
26,CC(Nc1ccc(Oc2cccc(C#N)c2)cc1)C(=O)NC1CC1 (stereo not drawn),1.244%
